PMC7862700, “An all-to-all approach to the identification of sequence-specific readers for epigenetic DNA modifications on cytosine”

The sequences below were run against T1, ETS2 (Homo sapiens, UniProt P15036 1-469) (assay: DAPPL (digital affinity profiling via proximity ligation, sequencing); 10 mM Tris-HCl pH 7.5, 50 mM NaCl, 1 mM DTT, 4% glycerol, room temperature, 30 min; GST-TFs on glutathione beads, 16-mer random dsDNA library, 0.1% formaldehyde crosslink after washing; high values mean tight binding). Conditions: protein: recombinant; tags: N-terminal GST; dsDNA, one strand shown.
T1 sequence: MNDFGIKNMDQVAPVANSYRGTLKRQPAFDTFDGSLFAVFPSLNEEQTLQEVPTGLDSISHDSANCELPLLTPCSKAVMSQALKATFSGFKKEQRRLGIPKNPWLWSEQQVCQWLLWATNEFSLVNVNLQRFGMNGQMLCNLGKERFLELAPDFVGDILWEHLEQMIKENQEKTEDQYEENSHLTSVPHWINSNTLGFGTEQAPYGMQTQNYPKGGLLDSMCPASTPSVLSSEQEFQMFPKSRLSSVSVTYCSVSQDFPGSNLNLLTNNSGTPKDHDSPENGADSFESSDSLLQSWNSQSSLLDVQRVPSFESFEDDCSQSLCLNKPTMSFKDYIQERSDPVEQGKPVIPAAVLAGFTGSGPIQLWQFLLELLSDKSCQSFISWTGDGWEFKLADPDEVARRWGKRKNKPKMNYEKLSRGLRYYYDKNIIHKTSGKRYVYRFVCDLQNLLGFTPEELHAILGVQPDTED
Method in brief: (§1)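 Human transcription factors were made in yeast as GST fusions, captured on glutathione beads and barcoded with DNA. With a tag-only sample included, the pool was incubated with 200 nmole of a random double-stranded 16-mer DNA library in Tris/NaCl/DTT/glycerol buffer at room temperature for 30 min, then crosslinked with 0.1% formaldehyde after washing, ligated by proximity, amplified and sequenced. For binding signal, each hexamer's read frequency for a factor is divided by its frequency for the tag-only sample.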

| Sequence | binding signal |
| --- | --- |
| TCATAT | 1.27 fold enrichment (6-mer frequency, TF over GST control) |
| AAAGCA | 1.05 fold enrichment (6-mer frequency, TF over GST control) |
| TAACAA | 1.15 fold enrichment (6-mer frequency, TF over GST control) |
| TTCTAT | 1.38 fold enrichment (6-mer frequency, TF over GST control) |
| TGTTTC | 1.79 fold enrichment (6-mer frequency, TF over GST control) |
| TTGCGA | 1.14 fold enrichment (6-mer frequency, TF over GST control) |
| ACAATT | 1.29 fold enrichment (6-mer frequency, TF over GST control) |
| AATTAC | 1.36 fold enrichment (6-mer frequency, TF over GST control) |
| CAATCC | 1.22 fold enrichment (6-mer frequency, TF over GST control) |
| GTCTCC | 1.52 fold enrichment (6-mer frequency, TF over GST control) |
| TTTTGC | 1.31 fold enrichment (6-mer frequency, TF over GST control) |
| TGGCTT | 1.26 fold enrichment (6-mer frequency, TF over GST control) |
| CTACAT | 1.43 fold enrichment (6-mer frequency, TF over GST control) |
| CATCTC | 1.36 fold enrichment (6-mer frequency, TF over GST control) |
| AAAGAC | 1.12 fold enrichment (6-mer frequency, TF over GST control) |
| ATACCT | 1.16 fold enrichment (6-mer frequency, TF over GST control) |
| GGCCTT | 1.09 fold enrichment (6-mer frequency, TF over GST control) |
| TCAACC | 1.22 fold enrichment (6-mer frequency, TF over GST control) |
| TTCTCA | 1.21 fold enrichment (6-mer frequency, TF over GST control) |
| ATCTCG | 1.42 fold enrichment (6-mer frequency, TF over GST control) |

What follows are sequences tested against T2, SPDEF (Homo sapiens, UniProt O95238 1-335) in the same assay as above. Conditions: protein: recombinant; tags: N-terminal GST; dsDNA, one strand shown.
T2 sequence: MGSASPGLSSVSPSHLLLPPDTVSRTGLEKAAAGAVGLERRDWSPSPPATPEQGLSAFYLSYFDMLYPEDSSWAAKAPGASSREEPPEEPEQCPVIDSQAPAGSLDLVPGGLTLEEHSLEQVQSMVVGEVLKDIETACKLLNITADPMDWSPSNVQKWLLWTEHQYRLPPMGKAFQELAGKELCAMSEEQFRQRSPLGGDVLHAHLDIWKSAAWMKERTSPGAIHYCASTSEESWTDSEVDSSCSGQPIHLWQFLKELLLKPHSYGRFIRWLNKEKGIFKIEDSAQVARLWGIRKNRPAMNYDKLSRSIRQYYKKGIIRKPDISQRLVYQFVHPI
Method in brief: as §1

| Sequence | binding signal |
| --- | --- |
| CACTAA | 1.15 fold enrichment (6-mer frequency, TF over GST control) |
| CCGCCT | 1.75 fold enrichment (6-mer frequency, TF over GST control) |
| AATGTC | 1.36 fold enrichment (6-mer frequency, TF over GST control) |
| CGATTT | 1.07 fold enrichment (6-mer frequency, TF over GST control) |
| CGTTCG | 1.04 fold enrichment (6-mer frequency, TF over GST control) |
| CTATAT | 1.51 fold enrichment (6-mer frequency, TF over GST control) |
| TCGCTC | 1.19 fold enrichment (6-mer frequency, TF over GST control) |
| AAAACC | 1.18 fold enrichment (6-mer frequency, TF over GST control) |
| TTTTGG | 1.36 fold enrichment (6-mer frequency, TF over GST control) |
| TATTCC | 1.83 fold enrichment (6-mer frequency, TF over GST control) |
| ACGTCC | 2.11 fold enrichment (6-mer frequency, TF over GST control) |
| ATACCC | 1.27 fold enrichment (6-mer frequency, TF over GST control) |
| ATTCTA | 1.23 fold enrichment (6-mer frequency, TF over GST control) |
| AACTTT | 1.17 fold enrichment (6-mer frequency, TF over GST control) |
| ATCTAA | 1.11 fold enrichment (6-mer frequency, TF over GST control) |
| TAAATT | 1.21 fold enrichment (6-mer frequency, TF over GST control) |
| CCCGAC | 1.44 fold enrichment (6-mer frequency, TF over GST control) |
| ATGAGC | 1.12 fold enrichment (6-mer frequency, TF over GST control) |
| GCGATG | 1.29 fold enrichment (6-mer frequency, TF over GST control) |
| CTCTGG | 1.19 fold enrichment (6-mer frequency, TF over GST control) |

| Sequence | binding signal |
| --- | --- |
| TCATAT | 1.23 fold enrichment (6-mer frequency, TF over GST control) |
| AAAGCA | 1.06 fold enrichment (6-mer frequency, TF over GST control) |
| TAACAA | 1.14 fold enrichment (6-mer frequency, TF over GST control) |
| TTCTAT | 1.35 fold enrichment (6-mer frequency, TF over GST control) |
| TGTTTC | 1.81 fold enrichment (6-mer frequency, TF over GST control) |
| TTGCGA | 1.11 fold enrichment (6-mer frequency, TF over GST control) |
| ACAATT | 1.13 fold enrichment (6-mer frequency, TF over GST control) |
| AATTAC | 1.24 fold enrichment (6-mer frequency, TF over GST control) |
| CAATCC | 1.4 fold enrichment (6-mer frequency, TF over GST control) |
| GTCTCC | 1.47 fold enrichment (6-mer frequency, TF over GST control) |
| TTTTGC | 1.35 fold enrichment (6-mer frequency, TF over GST control) |
| TGGCTT | 1.11 fold enrichment (6-mer frequency, TF over GST control) |
| CTACAT | 1.5 fold enrichment (6-mer frequency, TF over GST control) |
| CATCTC | 1.24 fold enrichment (6-mer frequency, TF over GST control) |
| AAAGAC | 1.01 fold enrichment (6-mer frequency, TF over GST control) |
| ATACCT | 1.04 fold enrichment (6-mer frequency, TF over GST control) |
| GGCCTT | 1.06 fold enrichment (6-mer frequency, TF over GST control) |
| TCAACC | 1.2 fold enrichment (6-mer frequency, TF over GST control) |
| TTCTCA | 1.17 fold enrichment (6-mer frequency, TF over GST control) |
| ATCTCG | 1.28 fold enrichment (6-mer frequency, TF over GST control) |

These sequences were tested against T3, ETV7 (Homo sapiens, UniProt Q9Y603 1-341) in the same assay as above. Conditions: protein: recombinant; tags: N-terminal GST; dsDNA, one strand shown.
T3 sequence: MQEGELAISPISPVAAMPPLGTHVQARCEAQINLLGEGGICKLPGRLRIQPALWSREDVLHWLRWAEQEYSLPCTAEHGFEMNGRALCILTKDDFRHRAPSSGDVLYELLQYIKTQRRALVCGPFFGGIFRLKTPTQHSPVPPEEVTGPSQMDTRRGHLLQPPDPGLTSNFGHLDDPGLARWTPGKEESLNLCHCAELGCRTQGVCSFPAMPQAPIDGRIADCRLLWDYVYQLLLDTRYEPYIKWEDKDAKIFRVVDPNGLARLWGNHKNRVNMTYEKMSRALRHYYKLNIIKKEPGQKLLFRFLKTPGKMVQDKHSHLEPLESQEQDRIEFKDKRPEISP
Method in brief: as §1

| Sequence | binding signal |
| --- | --- |
| CACTAA | 1.19 fold enrichment (6-mer frequency, TF over GST control) |
| CCGCCT | 1.52 fold enrichment (6-mer frequency, TF over GST control) |
| AATGTC | 1.23 fold enrichment (6-mer frequency, TF over GST control) |
| CGATTT | 1.13 fold enrichment (6-mer frequency, TF over GST control) |
| CGTTCG | 1.24 fold enrichment (6-mer frequency, TF over GST control) |
| CTATAT | 1.41 fold enrichment (6-mer frequency, TF over GST control) |
| TCGCTC | 1.02 fold enrichment (6-mer frequency, TF over GST control) |
| AAAACC | 1.25 fold enrichment (6-mer frequency, TF over GST control) |
| TTTTGG | 1.43 fold enrichment (6-mer frequency, TF over GST control) |
| TATTCC | 1.66 fold enrichment (6-mer frequency, TF over GST control) |
| ACGTCC | 1.61 fold enrichment (6-mer frequency, TF over GST control) |
| ATACCC | 1.18 fold enrichment (6-mer frequency, TF over GST control) |
| ATTCTA | 1.28 fold enrichment (6-mer frequency, TF over GST control) |
| AACTTT | 1.2 fold enrichment (6-mer frequency, TF over GST control) |
| ATCTAA | 1.22 fold enrichment (6-mer frequency, TF over GST control) |
| TAAATT | 1.27 fold enrichment (6-mer frequency, TF over GST control) |
| CCCGAC | 1.37 fold enrichment (6-mer frequency, TF over GST control) |
| ATGAGC | 1.15 fold enrichment (6-mer frequency, TF over GST control) |
| GCGATG | 1.31 fold enrichment (6-mer frequency, TF over GST control) |
| CTCTGG | 1.33 fold enrichment (6-mer frequency, TF over GST control) |

| Sequence | binding signal |
| --- | --- |
| TCATAT | 1.05 fold enrichment (6-mer frequency, TF over GST control) |
| AAAGCA | 1.15 fold enrichment (6-mer frequency, TF over GST control) |
| TAACAA | 1.21 fold enrichment (6-mer frequency, TF over GST control) |
| TTCTAT | 1.33 fold enrichment (6-mer frequency, TF over GST control) |
| TGTTTC | 1.89 fold enrichment (6-mer frequency, TF over GST control) |
| TTGCGA | 1.14 fold enrichment (6-mer frequency, TF over GST control) |
| ACAATT | 1.21 fold enrichment (6-mer frequency, TF over GST control) |
| AATTAC | 1.36 fold enrichment (6-mer frequency, TF over GST control) |
| CAATCC | 1.16 fold enrichment (6-mer frequency, TF over GST control) |
| GTCTCC | 1.32 fold enrichment (6-mer frequency, TF over GST control) |
| TTTTGC | 1.36 fold enrichment (6-mer frequency, TF over GST control) |
| TGGCTT | 1.31 fold enrichment (6-mer frequency, TF over GST control) |
| CTACAT | 1.32 fold enrichment (6-mer frequency, TF over GST control) |
| CATCTC | 1.15 fold enrichment (6-mer frequency, TF over GST control) |
| AAAGAC | 1.03 fold enrichment (6-mer frequency, TF over GST control) |
| ATACCT | 1.18 fold enrichment (6-mer frequency, TF over GST control) |
| GGCCTT | 1.34 fold enrichment (6-mer frequency, TF over GST control) |
| TCAACC | 1.07 fold enrichment (6-mer frequency, TF over GST control) |
| TTCTCA | 1.26 fold enrichment (6-mer frequency, TF over GST control) |
| ATCTCG | 1.38 fold enrichment (6-mer frequency, TF over GST control) |
